Experimental data published in the antibiotic and cytotoxicity screens of Wong et al. (2023).
Screen size: about 39,000 compounds; about 1,500 (3.8%) were called active. The sample as a whole holds a higher share of actives than the screen did.

These compounds were tested on HSkMC (human skeletal muscle cells) (assay: cytotoxicity call (relative viability < 0.9)). Details: 10 µM.

Row | SMILES | cytotoxicity call
1 | COc1ccc(S(=O)(=O)Nc2ccc3c(c2)CC(=O)N([C@H](C)CO)C[C@@H](C)[C@@H](CN(C)C)O3)cc1 | inactive
2 | CC(C)=CCCC(C)=CCO | inactive
3 | C[C@H]1CN([C@@H](C)CO)C(=O)c2c(c3ccccc3n2C)-c2ccccc2CO[C@H]1CN(C)Cc1ccc(C(F)(F)F)cc1 | inactive
4 | C=CCN1C(=O)[C@]2(O[C@H](CCO)[C@@H]([Si](C)(C)c3ccc(OC)cc3)[C@@H]2C)c2cc(N3C(=O)c4cccc5cccc3c45)ccc21 | active
5 | C[C@H]1CN([C@@H](C)CO)C(=O)Cc2cc(NC(=O)Nc3cccc4ccccc34)ccc2O[C@@H]1CN(C)C(=O)Nc1ccccc1 | inactive
6 | C[C@@H]1CCCCO[C@H](CN(C)C(=O)Nc2ccccc2)[C@@H](C)CN([C@H](C)CO)C(=O)c2cc(NC(=O)c3ccncc3)ccc2O1 | inactive
7 | C[C@@H]1CCCCO[C@H](CN(C)C(=O)c2ccccc2)[C@@H](C)CN([C@@H](C)CO)C(=O)c2cc(NC(=O)c3ccccc3)ccc2O1 | inactive
8 | C[C@@H]1CN([C@H](C)CO)C(=O)c2cc(NC(=O)Nc3ccc(F)cc3)ccc2O[C@@H](C)CCCCO[C@H]1CN(C)Cc1ccc(Cl)c(Cl)c1 | active
9 | C[C@@H]1CN([C@H](C)CO)C(=O)c2cc(NC(=O)Nc3cccc4ccccc34)ccc2O[C@@H](C)CCCCO[C@@H]1CN(C)C(=O)C1CCCCC1 | inactive
10 | O=C(C[C@H]1C[C@H]2c3cc(NC(=O)c4ccc5c(c4)OCO5)ccc3O[C@H]2[C@@H](CO)O1)NCc1ccc(Oc2ccccc2)cc1 | inactive
11 | COc1ccc(S(=O)(=O)N(C)C[C@H]2Oc3ccc(NC(=O)CCCN(C)C)cc3CC(=O)N([C@@H](C)CO)C[C@@H]2C)cc1 | inactive
12 | COc1ccc(NC(=O)N(C)C[C@@H]2Oc3ccc(NC(=O)Nc4cccc5ccccc45)cc3CC(=O)N([C@H](C)CO)C[C@@H]2C)cc1 | inactive
13 | C[C@H](CO)N1C[C@H](C)[C@@H](CN(C)S(=O)(=O)c2cccs2)OCCCC[C@H](C)Oc2ccc(NS(=O)(=O)c3ccc(Cl)cc3)cc2C1=O | inactive
14 | CCOC(=O)Cn1cccc2oc(=O)nc1-2 | inactive
15 | C[C@H]1CN([C@@H](C)CO)C(=O)c2cc(NS(=O)(=O)c3ccc(F)cc3)ccc2O[C@H]1CN(C)S(=O)(=O)c1cccs1 | inactive
16 | C[C@@H]1CCCCO[C@@H](CN(C)CC2CCCCC2)[C@H](C)CN([C@H](C)CO)C(=O)c2cc(NC(=O)CCC(F)(F)F)ccc2O1 | inactive
17 | C[C@H]1CCCCO[C@@H](CN(C)C(=O)NC2CCCCC2)[C@@H](C)CN([C@@H](C)CO)C(=O)c2cc(NC(=O)Nc3ccc(F)cc3)ccc2O1 | inactive
18 | CC(C)NC(=O)N(C)C[C@@H]1Oc2ccc(NS(=O)(=O)c3ccc(F)cc3)cc2CC(=O)N([C@H](C)CO)C[C@@H]1C | inactive
19 | O=C(NO)c1cccc(C(=O)N/N=C/[C@@H](O)[C@@H](O)[C@H](O)[C@H](O)CO)c1 | inactive
20 | Cc1ccc(S(=O)(=O)Nc2ccc3c(c2)C(=O)N([C@H](C)CO)C[C@@H](C)[C@@H](CN(C)Cc2ccc(-c4ccccc4)cc2)O3)cc1 | active

Row | SMILES | cytotoxicity call
21 | C[C@@H]1CCCCO[C@H](CN(C)C(=O)CCC(F)(F)F)[C@H](C)CN([C@@H](C)CO)C(=O)c2cc(NC(=O)Nc3ccc4c(c3)OCO4)ccc2O1 | inactive
22 | CCc1nc2ccc(C(=O)N3CCN(S(=O)(=O)CC)CC3)cn2c1N(C)C(=O)c1cccc(OC)c1 | inactive
23 | O=C(C[C@@H]1C=C[C@@H](NC(=O)Cc2ccccn2)[C@@H](CO)O1)NCCCN1CCOCC1 | inactive
24 | Cc1ccccc1S(=O)(=O)N1C[C@H](O)COC[C@@H]2O[C@H](CC(=O)NCc3ccccc3Cl)CC[C@H]21 | inactive
25 | C#CC[C@H](c1nc2cc(Cl)ccc2c(=O)n1Nc1ccccc1)N(CCCN)C(=O)c1cccc(Cl)c1F | active
26 | COc1ccc(CN(C)C[C@@H]2OCCCC[C@@H](C)Oc3ccc(NC(=O)c4ccncc4)cc3C(=O)N([C@@H](C)CO)C[C@@H]2C)cc1 | inactive
27 | C[C@H](CO)N1C[C@H](C)[C@@H](CN(C)CC2CCCCC2)Oc2c(NC(=O)Nc3ccc(C(F)(F)F)cc3)cccc2C1=O | active
28 | Cc1noc(C)c1S(=O)(=O)Nc1ccc2c(c1)C(=O)N([C@H](C)CO)C[C@@H](C)[C@H](CN(C)S(=O)(=O)c1cccs1)O2 | inactive
29 | C[C@@H]1CCCCO[C@@H](CN(C)S(=O)(=O)c2cccs2)[C@@H](C)CN([C@@H](C)CO)C(=O)c2cc(NC(=O)Nc3cccc4ccccc34)ccc2O1 | inactive
30 | COc1ccc(NC(=O)Nc2ccc3c(c2)C(=O)N([C@@H](C)CO)C[C@@H](C)[C@@H](CN(C)Cc2ccc(C(F)(F)F)cc2)O3)cc1 | inactive
31 | O=C1CN(S(=O)(=O)Cc2ccccc2)C[C@H]2[C@H](c3ccc(C#Cc4cccc(F)c4)cc3)[C@@H](CO)N12 | inactive
32 | CCCCCCCCCCCCCCCCOCCCOP(=O)(O)CO[C@H](CO)Cn1ccc(N)nc1=O | inactive
33 | C[C@@H]1CCCCO[C@@H](CN(C)Cc2ccccc2)[C@H](C)CN([C@@H](C)CO)C(=O)c2cc(NC(=O)Nc3cccc4ccccc34)ccc2O1 | inactive
34 | NC1CCN(Cc2ccccc2)CC1 | inactive
35 | Cl.OC(c1cc(C(F)(F)F)nc2c(C(F)(F)F)cccc12)C1CCCCN1 (stereo not given) | active
36 | C[C@H](CO)N1C[C@H](C)[C@H](CN(C)Cc2ccc(-c3ccccc3)cc2)Oc2c(NC(=O)Nc3ccc(F)cc3)cccc2C1=O | inactive
37 | C[C@H]1CN([C@@H](C)CO)S(=O)(=O)c2ccc(Br)cc2O[C@H]1CN(C)C(=O)CCN1CCCCC1 | inactive
38 | COc1ccc([C@H]2CC=CC[C@H](C)Oc3ccccc3C(=O)N(C)[C@H](Cc3ccccc3)C(=O)N2)c(OC)c1 | inactive
39 | C=CC[C@H](CC(=O)NCCO)C(=O)N[C@@H](COC(=O)[C@@H](CC=C)CC(=O)OC(C)(C)C)Cc1c[nH]c2ccccc12 | inactive
40 | Cc1ncc([N+](=O)[O-])n1C | inactive
